# Laboratory results: article PMC8384837, “Expanding the binding specificity for RNA recognition by a PUF domain”
# Where a chain is given by its changes, count along the chain named.
# Experiments:
# Test in all cases: yeast three-hybrid, YBZ-1, SC-Leu-His + 0.5 mM 3-AT, 4 days
# Conditions in all cases: tags: N-Gal4 AD-HA kept; label: inside an RPR1-promoter hybrid RNA with tandem MS2 sites; ssRNA
# PUM1 PUF domain R4-GPA = PUM1 PUF domain R4-GPA (Homo sapiens, UniProt Q14671 828-1176, N971G;H972P;Q975A)
# Summary of the method: (§1)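 The interaction score is the log change in how often each variant appears, from input to selection. Frequencies came from PCR-amplified, Illumina-sequenced repeat regions of Pumilio-1 PUF domain libraries grown in strain YBZ-1 (LexA–MS2 coat fusion, HIS3 reporter) alongside matching RNA elements. Input plates were SC-Leu and selection plates were SC-Leu-His + 0.5 mM 3-AT, each for four days, and the log2 calculation used a pseudocount of 1 where a variant was absent.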
# PUM1 PUF domain R4-PYG = PUM1 PUF domain R4-PYG (Homo sapiens, UniProt Q14671 828-1176, N971P;H972Y;Q975G)
# Summary of the method: as §1
# PUM1 PUF domain R4-CMG = PUM1 PUF domain R4-CMG (Homo sapiens, UniProt Q14671 828-1176, N971C;H972M;Q975G)
# Summary of the method: as §1
# PUM1 PUF domain R4-GNL = PUM1 PUF domain R4-GNL (Homo sapiens, UniProt Q14671 828-1176, N971G;H972N;Q975L)
# Summary of the method: as §1
# PUM1 PUF domain R4-PWK = PUM1 PUF domain R4-PWK (Homo sapiens, UniProt Q14671 828-1176, N971P;H972W;Q975K)
# Summary of the method: as §1
# PUM1 PUF domain R5-RKN = PUM1 PUF domain R5-RKN (Homo sapiens, UniProt Q14671 828-1176, C1007R;R1008K;Q1011N)
# Summary of the method: as §1
# PUM1 PUF domain R5-KKE = PUM1 PUF domain R5-KKE (Homo sapiens, UniProt Q14671 828-1176, C1007K;R1008K;Q1011E)
# Summary of the method: as §1
# PUM1 PUF domain R5-RFP = PUM1 PUF domain R5-RFP (Homo sapiens, UniProt Q14671 828-1176, C1007R;R1008F;Q1011P)
# Summary of the method: as §1
# PUM1 PUF domain R3-TFP = PUM1 PUF domain R3-TFP (Homo sapiens, UniProt Q14671 828-1176, C935T;R936F;Q939P)
# Summary of the method: as §1
# PUM1 PUF domain R6-GHR = target: T1, PUM1 PUF domain R6-GHR (Homo sapiens, UniProt Q14671 828-1176, N1043G;Y1044H;Q1047R)
# T1 sequence: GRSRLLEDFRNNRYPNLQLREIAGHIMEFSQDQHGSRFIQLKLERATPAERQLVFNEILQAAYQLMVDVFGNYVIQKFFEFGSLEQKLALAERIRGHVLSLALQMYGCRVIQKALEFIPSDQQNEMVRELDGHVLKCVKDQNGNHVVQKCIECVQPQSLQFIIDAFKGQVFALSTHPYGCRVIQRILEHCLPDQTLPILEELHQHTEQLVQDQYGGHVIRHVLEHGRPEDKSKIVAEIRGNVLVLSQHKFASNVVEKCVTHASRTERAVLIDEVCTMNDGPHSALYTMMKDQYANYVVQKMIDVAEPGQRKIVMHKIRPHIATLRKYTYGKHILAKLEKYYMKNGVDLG
# Summary of the method: as §1
# PUM1 PUF domain R8-RRK = PUM1 PUF domain R8-RRK (Homo sapiens, UniProt Q14671 828-1176, N1122R;Y1123R;Q1126K)
# Summary of the method: as §1
# PUM1 PUF domain R4-SMC = PUM1 PUF domain R4-SMC (Homo sapiens, UniProt Q14671 828-1176, N971S;H972M;Q975C)
# Summary of the method: as §1
# PUM1 PUF domain R8-PYG = PUM1 PUF domain R8-PYG (Homo sapiens, UniProt Q14671 828-1176, N1122P;Q1126G)
# Summary of the method: as §1
# PUM1 PUF domain R3-LFC = PUM1 PUF domain R3-LFC (Homo sapiens, UniProt Q14671 828-1176, C935L;R936F;Q939C)
# Summary of the method: as §1
# PUM1 PUF domain R6-CYQ = target: T2, PUM1 PUF domain R6-CYQ (Homo sapiens, UniProt Q14671 828-1176, N1043C)
# T2 sequence: T1 sequence with G216C, H217Y, R220Q
# Summary of the method: as §1
# PUM1 PUF domain R7-RGS = PUM1 PUF domain R7-RGS (Homo sapiens, UniProt Q14671 828-1176, S1079R;N1080G;E1083S)
# Summary of the method: as §1
# PUM1 PUF domain R5-TNG = PUM1 PUF domain R5-TNG (Homo sapiens, UniProt Q14671 828-1176, C1007T;R1008N;Q1011G)
# Summary of the method: as §1
# PUM1 PUF domain R3-RQV = PUM1 PUF domain R3-RQV (Homo sapiens, UniProt Q14671 828-1176, C935R;R936Q;Q939V)
# Summary of the method: as §1
# PUM1 PUF domain R2-AFS = PUM1 PUF domain R2-AFS (Homo sapiens, UniProt Q14671 828-1176, N899A;Y900F;Q903S)
# Summary of the method: as §1
# PUM1 PUF domain R2-LFG = PUM1 PUF domain R2-LFG (Homo sapiens, UniProt Q14671 828-1176, N899L;Y900F;Q903G)
# Summary of the method: as §1
sequence,measurement,setting,value
GGCUAGAACUAGUGGAUCCCCCGGCGCCCGGCGGCUCGAGCCCGGGUAAGUGUACAUAGUCUGCAUGCCGCCGGGCGCCAUGCCUGCAGGUCGACUCUAGAAAACAUG,binding signal,PUM1 PUF domain R4-GPA,2.05 log2 enrichment (interaction score)
same,binding signal,PUM1 PUF domain R4-PYG,6.89 log2 enrichment (interaction score)
same,binding signal,PUM1 PUF domain R4-CMG,2.47 log2 enrichment (interaction score)
same,binding signal,PUM1 PUF domain R4-GNL,1.04 log2 enrichment (interaction score)
same,binding signal,PUM1 PUF domain R4-PWK,6.55 log2 enrichment (interaction score)
GGCUAGAACUAGUGGAUCCCCCGGCGCCCGGCGGCUCGAGCCCGGGUAAGUGUCAAUAGUCUGCAUGCCGCCGGGCGCCAUGCCUGCAGGUCGACUCUAGAAAACAUG,binding signal,PUM1 PUF domain R5-RKN,2.84 log2 enrichment (interaction score)
same,binding signal,PUM1 PUF domain R5-KKE,5.07 log2 enrichment (interaction score)
same,binding signal,PUM1 PUF domain R5-RFP,4.87 log2 enrichment (interaction score)
GGCUAGAACUAGUGGAUCCCCCGGCGCCCGGCGGCUCGAGCCCGGGUAAGUGUAAAUAGUCUGCAUGCCGCCGGGCGCCAUGCCUGCAGGUCGACUCUAGAAAACAUG,binding signal,PUM1 PUF domain R3-TFP,4.82 log2 enrichment (interaction score)
same,binding signal,PUM1 PUF domain R6-GHR,3.81 log2 enrichment (interaction score)
same,binding signal,PUM1 PUF domain R8-RRK,4.75 log2 enrichment (interaction score)
same,binding signal,PUM1 PUF domain R4-GPA,3.16 log2 enrichment (interaction score)
same,binding signal,PUM1 PUF domain R4-PYG,5.58 log2 enrichment (interaction score)
same,binding signal,PUM1 PUF domain R4-CMG,3.4 log2 enrichment (interaction score)
same,binding signal,PUM1 PUF domain R4-SMC,3.15 log2 enrichment (interaction score)
same,binding signal,PUM1 PUF domain R5-RFP,2.31 log2 enrichment (interaction score)
same,binding signal,PUM1 PUF domain R8-PYG,1.81 log2 enrichment (interaction score)
same,binding signal,PUM1 PUF domain R3-LFC,1.84 log2 enrichment (interaction score)
GGCUAGAACUAGUGGAUCCCCCGGCGCCCGGCGGCUCGAGCCCGGGUAAGCGUAAAUAGUCUGCAUGCCGCCGGGCGCCAUGCCUGCAGGUCGACUCUAGAAAACAUG,binding signal,PUM1 PUF domain R8-RRK,5.29 log2 enrichment (interaction score)
same,binding signal,PUM1 PUF domain R8-PYG,2.76 log2 enrichment (interaction score)
GGCUAGAACUAGUGGAUCCCCCGGCGCCCGGCGGCUCGAGCCCGGGUAAGUGAAAAUAGUCUGCAUGCCGCCGGGCGCCAUGCCUGCAGGUCGACUCUAGAAAACAUG,binding signal,PUM1 PUF domain R6-CYQ,6 log2 enrichment (interaction score)
GGCUAGAACUAGUGGAUCCCCCGGCGCCCGGCGGCUCGAGCCCGGGUAAGUGCAAAUAGUCUGCAUGCCGCCGGGCGCCAUGCCUGCAGGUCGACUCUAGAAAACAUG,binding signal,PUM1 PUF domain R6-GHR,2.2 log2 enrichment (interaction score)
GGCUAGAACUAGUGGAUCCCCCGGCGCCCGGCGGCUCGAGCCCGGGUAAGUUUAAAUAGUCUGCAUGCCGCCGGGCGCCAUGCCUGCAGGUCGACUCUAGAAAACAUG,binding signal,PUM1 PUF domain R7-RGS,3.37 log2 enrichment (interaction score)
GGCUAGAACUAGUGGAUCCCCCGGCGCCCGGCGGCUCGAGCCCGGGUAAGUCUAAAUAGUCUGCAUGCCGCCGGGCGCCAUGCCUGCAGGUCGACUCUAGAAAACAUG,binding signal,PUM1 PUF domain R7-RGS,1.66 log2 enrichment (interaction score)
GGCUAGAACUAGUGGAUCCCCCGGCGCCCGGCGGCUCGAGCCCGGGUAAGUGUUAAUAGUCUGCAUGCCGCCGGGCGCCAUGCCUGCAGGUCGACUCUAGAAAACAUG,binding signal,PUM1 PUF domain R5-TNG,3.75 log2 enrichment (interaction score)
GGCUAGAACUAGUGGAUCCCCCGGCGCCCGGCGGCUCGAGCCCGGGUAAGUGUAUAUAGUCUGCAUGCCGCCGGGCGCCAUGCCUGCAGGUCGACUCUAGAAAACAUG,binding signal,PUM1 PUF domain R4-GPA,1.91 log2 enrichment (interaction score)
same,binding signal,PUM1 PUF domain R4-PYG,7.83 log2 enrichment (interaction score)
same,binding signal,PUM1 PUF domain R4-SMC,2.83 log2 enrichment (interaction score)
same,binding signal,PUM1 PUF domain R4-GNL,3.47 log2 enrichment (interaction score)
same,binding signal,PUM1 PUF domain R4-PWK,6.97 log2 enrichment (interaction score)
GGCUAGAACUAGUGGAUCCCCCGGCGCCCGGCGGCUCGAGCCCGGGUAAGUGUAAGUAGUCUGCAUGCCGCCGGGCGCCAUGCCUGCAGGUCGACUCUAGAAAACAUG,binding signal,PUM1 PUF domain R3-LFC,5.61 log2 enrichment (interaction score)
GGCUAGAACUAGUGGAUCCCCCGGCGCCCGGCGGCUCGAGCCCGGGUAAGUGUAAUUAGUCUGCAUGCCGCCGGGCGCCAUGCCUGCAGGUCGACUCUAGAAAACAUG,binding signal,PUM1 PUF domain R3-TFP,3.79 log2 enrichment (interaction score)
same,binding signal,PUM1 PUF domain R3-RQV,4.16 log2 enrichment (interaction score)
GGCUAGAACUAGUGGAUCCCCCGGCGCCCGGCGGCUCGAGCCCGGGUAAGUGUAAAAAGUCUGCAUGCCGCCGGGCGCCAUGCCUGCAGGUCGACUCUAGAAAACAUG,binding signal,PUM1 PUF domain R2-AFS,3.67 log2 enrichment (interaction score)
same,binding signal,PUM1 PUF domain R2-LFG,3.76 log2 enrichment (interaction score)
GGCUAGAACUAGUGGAUCCCCCGGCGCCCGGCGGCUCGAGCCCGGGUAAGUGUAAAGAGUCUGCAUGCCGCCGGGCGCCAUGCCUGCAGGUCGACUCUAGAAAACAUG,binding signal,PUM1 PUF domain R2-LFG,0.94 log2 enrichment (interaction score)
